Each structure is given as a SMILES string. Whole data set: some 110,000 compounds, median “z-score” near -0.1, cut for the highest 2% near 2. The entries come from a sample that favours the highest values as a whole. Calls of active or inactive are those of the source.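 How the source made its calls: active means z-score in the third read window above 3 or below -3; inactive means the rest.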

For 69 compounds, z-score results are on record in PubChem BioAssay AID488969 (Vanderbilt High Throughput Screening Facility, 2010).

The target in this test is Metabotropic glutamate receptor 8 (Rattus norvegicus) (UniProt P70579). In words: rat mGluR8 modulators via GIRK flux, primary screen, cell-based, thallium flux, HTS (AID 488969). The note with it: HEK293 rat mGluR8, GIRK (G protein-gated inwardly rectifying potassium channel) thallium flux, FluoZin2; at 10 µM; stronger effect = higher value; submaximal glutamate (EC20) added with thallium.
Metabotropic glutamate receptor 8 (Rattus norvegicus), sequence (P70579 whole entry, looked up): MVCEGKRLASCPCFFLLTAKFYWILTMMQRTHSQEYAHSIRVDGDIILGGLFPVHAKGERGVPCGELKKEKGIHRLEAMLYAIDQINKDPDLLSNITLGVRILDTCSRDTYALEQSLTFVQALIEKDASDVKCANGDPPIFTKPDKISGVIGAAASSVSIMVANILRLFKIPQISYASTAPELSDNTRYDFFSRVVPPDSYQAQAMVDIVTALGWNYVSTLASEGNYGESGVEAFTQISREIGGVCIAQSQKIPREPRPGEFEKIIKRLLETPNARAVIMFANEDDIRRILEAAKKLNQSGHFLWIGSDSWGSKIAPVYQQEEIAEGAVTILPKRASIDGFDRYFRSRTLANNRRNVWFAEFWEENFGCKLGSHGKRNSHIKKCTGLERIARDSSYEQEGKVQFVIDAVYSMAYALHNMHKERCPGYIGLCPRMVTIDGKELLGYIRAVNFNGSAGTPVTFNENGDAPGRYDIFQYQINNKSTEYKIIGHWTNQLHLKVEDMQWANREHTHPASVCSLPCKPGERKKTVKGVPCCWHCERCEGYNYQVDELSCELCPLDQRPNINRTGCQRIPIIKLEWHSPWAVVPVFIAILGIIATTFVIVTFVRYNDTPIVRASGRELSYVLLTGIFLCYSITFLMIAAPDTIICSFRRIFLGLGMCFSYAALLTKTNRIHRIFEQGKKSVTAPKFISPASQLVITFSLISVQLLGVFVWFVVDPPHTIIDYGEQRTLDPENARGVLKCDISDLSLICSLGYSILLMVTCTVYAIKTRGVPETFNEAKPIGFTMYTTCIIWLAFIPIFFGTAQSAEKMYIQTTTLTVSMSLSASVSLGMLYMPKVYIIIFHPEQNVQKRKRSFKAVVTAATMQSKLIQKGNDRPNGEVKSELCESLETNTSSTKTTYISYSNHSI
In the case of `O=C(COC(=O)c1ccc([N+](=O)[O-])s1)Nc1ccccc1`, the z-score is -0.0827.
Regarding `CCCCNC(=S)NNC(=O)c1csc(C(C)C)c1`, the z-score is 0.133.
Take `Clc1ccc2c(c1)C(N1CCNCC1)Cc1ccccc1S2` (centres undefined): the z-score was 3.92 (active).
Take `O=C(O)c1c(F)c(F)cc2ccccc12`: the z-score is 0.365.
In the case of `Cc1ccccc1C(=NCCCN(C)C)c1ccccc1C`, the z-score was 0.825.
`Cc1cc(C)nc(NS(=O)(=O)c2ccc(N/C=C3\CCCC3=O)cc2)n1`: the z-score is -0.331.
The value for `COc1ccc(CNC(=O)c2c(C)nc3ccccn23)cc1` was -0.0334; that for `Cc1ccccc1Nc1nc(-c2sc(NC(=O)c3ccco3)nc2C)cs1` was -0.239; that for `CCCCCc1nnc(NC(=O)Cc2cccs2)s1` was 12.3 (active).
For `CCCCCCn1ccc(=N)cc1` the value was 0.937.
For `N#CCC(=O)N/N=C1\CCCCC1C1CCCCC1` (centres undefined) the value was 0.419; for `O=C(NC1(C(F)(F)F)N=C2SCCN2C1=O)c1ccccc1` (centres undefined), -0.628.
`COC(=O)c1ccccc1NC(=O)CSc1nnc(Cc2ccc(Cl)cc2)o1`: the z-score is -0.323.
The value for `COc1ccc(NC(=O)CN(c2ccc(C)cc2)S(=O)(=O)c2c(C)nn(C)c2C)cc1OC` was -0.248; that for `C=CCn1c(=N)n(CC(O)COc2ccccc2OC)c2ccccc21` (centres undefined) was 1.12.
Take `COCCNCCOc1ccccc1-c1ccccc1`: the z-score was 3.67 (active).
For `COC(=O)c1ccc(N2C(=O)CC(Sc3n[nH]c(C)n3)C2=O)cc1` (centres undefined) the value was 4.88 (active); for `CCCN(CCC)S(=O)(=O)c1ccc(C(=O)Nc2nc(-c3ccccc3)c(C(=O)OCC)s2)cc1`, -0.243; for `NC(=O)CSc1nc2cc([N+](=O)[O-])ccc2n1-c1cccc(C(F)(F)F)c1`, 0.159.
As for `C=COCCNC(=O)Nc1ccc(Cl)c(Cl)c1`, the z-score is 3.37 (active).
With `CC(C)(C)c1ccccc1OCCCCN1CCCC1`, the z-score is 2.06.
As for `CCN1CCCC1CNC(=O)C1CCN(Cc2nc(-c3cccc(Br)c3)oc2C)CC1` (centres undefined), the z-score was 4.3 (active).
Turning to `CCN1C(=O)/C(=C\N(C)C)NC1=S`, the z-score is -0.121.
In the case of `Cc1nn(-c2ccccc2)c(N)c1C1(O)C(=O)N(C(C)C)c2ccccc21` (centres undefined), the z-score was 0.371.
On to `CC(C)CN1C(=O)NC(NC(=O)c2ccco2)(C(F)(F)F)C1=O` (centres undefined), for which the z-score is 0.0372.
Regarding `CCCn1c(=N)n(CC(=O)c2ccco2)c2ccccc21`, the z-score is -0.051.
Consider `O=C(Nc1ccccc1)Nc1nccs1`, for which the z-score is 1.3.
Take `Cc1ccccc1Cn1ccc(NC(=O)c2nc3ncccn3n2)n1`: the z-score was -1.29.
For `O=C(NNC(=S)NC(=O)c1cccs1)c1ccc(NC(=O)c2ccccc2)cc1` the value was -0.0903.
The compound `Cc1cc(/C=C2\C(=N)N3C(SCc4ccccc4)=NSC3=NC2=O)c(C)n1Cc1ccccc1` registered a z-score of 0.143.
As for `CC1CCC(C(=O)NC(C(=O)N2CCc3ccccc3C2)C(C)C)CC1` (centres undefined), the z-score stood at -0.269.
Consider `O=C(NCCCn1ccnc1)Nc1cccc(Cl)c1`, for which the z-score was 0.583.
Regarding `COc1ccc(OCC(=O)Nc2cccc(OC)c2)cc1`, the z-score was -0.532.
As for `CCc1cccc2c(C(=O)COC(=O)/C=C/c3ccc(O)c(OC)c3)c[nH]c12`, the z-score is 0.418.
`CCN(c1ccc(NC(=O)COC(=O)CCC(=O)c2ccc(F)cc2)cc1)C(C)C` gave a z-score of -0.471.
Regarding `COc1ccc2[nH]c(C)c(C(=O)CN3CC(C)OC(C)C3)c2c1` (centres undefined), the z-score was 2.96.
`O=C(O)CN=C(NS(=O)(=O)c1ccc(Cl)cc1)c1ccccc1` returned a z-score of 0.274.
`O=C(COc1cccc2cccnc12)N1CCc2ccccc2C1` came in with a z-score of 0.452.
The value for `CCc1ccccc1N(CC(=O)N/N=C/c1ccc(OC(=O)OC)c(OC)c1)S(C)(=O)=O` was -0.214.
Take `CCOc1ccc2nc(SC3CC(=O)N(c4ccc(C)cc4)C3=O)sc2c1` (centres undefined): the z-score is 0.0229.
`Cc1ccccc1OCC(=O)N1N=C(C(F)(F)F)CC1(O)C(C)(C)C` (centres undefined) yielded a z-score of 1.61.
With `CC1(C)NC(=O)N(CC(O)COc2ccc(-c3ccc(C#N)cc3)cc2)C1=O` (centres undefined), the z-score was 5.36 (active).
With `CCSc1nnc(NC(=O)CC)s1`, the z-score was 5.27 (active).
With `O=C(c1ccc([N+](=O)[O-])cc1)N(Cc1ccc(Cl)cc1)N1C(=O)CCCC1=O`, the z-score was -0.682.
For `O=C(Nc1nnc(CSCc2ccc(F)cc2)s1)c1ccc([N+](=O)[O-])cc1` the value was 2.51.
For `CC(=O)Nc1cccc2c1C(=O)NC2=O` the value was 0.274; for `O=Cc1cccn1Cc1ccc(Cl)cc1Cl`, -0.152; for `O=C(O)C1CCCCC1C(=O)NCc1cn2ccccc2n1` (centres undefined), -0.352.
For `CC(C)Sc1nc2c(c(=O)n1-c1ccc(F)cc1)SCC2`, the z-score was -0.98.
On to `O=C1C(Cl)=C(NCCCO)C(=O)c2ccccc21`, for which the z-score is -0.185.
The value for `O=C(Nc1nnc(-c2ccc3c(c2)CCCC3)o1)C1CCCCC1` was -0.309; that for `CCOC(=O)c1c(C)oc2c1cc(O)c1ccccc12` was -0.493; that for `Cc1cc(N2CCC(C)CC2)n2ncc(-c3ccccc3)c2n1` was 3.32 (active).
`Nc1cc(N)nc(SCC(=O)Nc2ccccc2)n1`: the z-score is -0.306.
As to `O=C(Nc1ccc(N2CCCC2)c(S(=O)(=O)Nc2cccc(C(F)(F)F)c2)c1)c1cccs1`, the z-score was -0.233.
As for `N#Cc1c(N)nc2c3c(sc(=N)c2c1N)NC(=O)CC3c1ccccc1` (centres undefined), the z-score is -0.0395.
`O=C(Nc1nsc(-c2ccccc2)n1)c1cccs1`: the z-score was -0.31.
Take `Fc1ccc(-c2cc(-c3nnc4n3CCCCC4)c3ccccc3n2)cc1`: the z-score was -0.316.
Consider `CCNC(=S)NNC(=O)c1cccc(Br)c1`, for which the z-score is 0.0953.
Compound `CN=c1scc(C)n1/N=C/c1ccc(O)c(O)c1O` returned a z-score of -0.648.
The compound `Cc1ccccc1C(=O)NNC(=O)Cc1ccccc1` yielded a z-score of -0.146.
Turning to `Cc1nn(CC(=O)OCC(=O)Nc2ccccc2[N+](=O)[O-])c(C)c1[N+](=O)[O-]`, the z-score was 0.113.
Compound `CCCOc1ccc(C(=O)NNC(=S)NC(=O)c2cc(-c3ccc(Cl)cc3)nc3ccccc23)cc1` showed a z-score of -0.0891.
As for `Cc1ccc(Cl)c(NC(=S)N(CCCN2CCOCC2)Cc2ccco2)c1`, the z-score was -0.227.
For `CC(C)CC(=O)NCCCCc1ccccc1` the value was -0.29; for `CCCNC(=O)c1cccc(COCC(F)(F)C(F)F)c1`, -0.0567; for `CCOC(=O)c1c(NC(=S)NC)sc2c1CC(C)(C)SC2`, 12.5 (active).
For `Cc1c(NC(=O)/C(C#N)=C/c2c(Oc3ccccc3)nc3ccccn3c2=O)c(=O)n(-c2ccccc2)n1C`, the z-score is 1.16.
Regarding `CCC(C)n1c(SCc2ccc([N+](=O)[O-])cc2)nc2ccsc2c1=O` (centres undefined), the z-score is 0.36.
